PubChem BioAssay (NCI)
This is part of a sample that, as a whole, favours compounds with a hit. Of some 83,000 tested, about 20% had one in any assay.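 Each cell line was grown in a 96-well plate and treated with one concentration of compound for 48 hours. Values below 10 were considered active.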 A number with no mark means an inactive call. Activity calls are given as the source filed them.

Tests used:
Assay in all cases: NCI-60 one-dose screen, 48 h (100 = growth as untreated, 0 = no growth, -100 = all killed)
Details in all cases: 10 µM unless noted
DU-145 prostate = test system: DU-145 prostate
K-562 leukemia = test system: K-562 leukemia
MALME-3M melanoma = test system: MALME-3M melanoma
MDA-MB-231 breast = test system: MDA-MB-231 breast
RXF 393 renal = test system: RXF 393 renal
SF-268 CNS = test system: SF-268 CNS
SF-295 CNS = test system: SF-295 CNS
SF-539 CNS = test system: SF-539 CNS
UACC-257 melanoma = test system: UACC-257 melanoma
M14 melanoma = test system: M14 melanoma
HCT-15 colon = test system: HCT-15 colon
HT29 colon = test system: HT29 colon
SNB-75 CNS = test system: SNB-75 CNS
SNB-19 CNS = test system: SNB-19 CNS
U251 CNS = test system: U251 CNS
PC-3 prostate = test system: PC-3 prostate
SK-MEL-5 melanoma = test system: SK-MEL-5 melanoma
UACC-62 melanoma = test system: UACC-62 melanoma
LOX IMVI melanoma = test system: LOX IMVI melanoma
SK-MEL-28 melanoma = test system: SK-MEL-28 melanoma

Structure (SMILES)	growth (DU-145 prostate)	growth (K-562 leukemia)	growth (MALME-3M melanoma)	growth (MDA-MB-231 breast)	growth (RXF 393 renal)	growth (SF-268 CNS)	growth (SF-295 CNS)	growth (SF-539 CNS)	growth (UACC-257 melanoma)	growth (M14 melanoma)	growth (HCT-15 colon)	growth (HT29 colon)	growth (SNB-75 CNS)	growth (SNB-19 CNS)	growth (U251 CNS)	growth (PC-3 prostate)	growth (SK-MEL-5 melanoma)	growth (UACC-62 melanoma)	growth (LOX IMVI melanoma)	growth (SK-MEL-28 melanoma)
O=C(c1ccccc1)N1N=C(c2ccccc2)CC1c1nnc2n(Cc3ccccc3)c(=O)c3c4c(sc3n12)CCCC4 (stereo not given)	116%	116%	85.2%	111%	104%	99.3%	138%	92.1%	112%	111%	102%	101%	108%	101%	98.3%	97.9%	109%	112%	91.8%	106%
CCCCCCCCCCCCCCCCCC1=NCCN1CCOC1=C(Cl)C(=O)c2ccccc2C1=O	109%	21.7%	67.1%	55.9%	102%	91.2%	108%	104%	72.3%	83.1%	55.4%	65%	87.4%	81.4%	66.4%	55.3%	103%	40.6%	66.6%	92.1%
COc1ccc(N2CCN(c3nc(-c4cc(OC)c(OC)c(OC)c4)nc4ccccc34)CC2)cc1	93.5%	79.1%	108%	71%	92.6%	87.7%	95.2%	96.9%	102%	71.3%	61.8%	81.5%	84.5%	93.5%	96.1%	41.3%	46.4%	56%	79.3%	87.1%
CCSC1=NC2C(N(CC)C(=O)N2CC)N1/N=C/C=C/c1ccccc1[N+](=O)[O-] (stereo not given)	5.79% (active)	10.4%	36.2%	-1.7% (active)	41.5%	45.2%	8.87% (active)	-26.3% (active)	61.1%	6.53% (active)	10.7%	3.47% (active)	23.8%	22.1%	12.7%	22.9%	-38.6% (active)	25.5%	14.3%	54.5%
Cc1cc(C)c(-c2c(C)cc(C)cc2CBr)c(CBr)c1	94.9%	67.7%	73.5%	97.9%	14.8%	74.2%	84.7%	96.4%	73.9%	72.5%	80.6%	86.3%	92.3%	86.2%	73%	78.4%	77.6%	70.9%	53%	86.9%
C=C1C(=O)O[C@H]2[C@H]1CC/C(COC(=O)C(=O)c1cn(C)c3ccc(OC)cc13)=C\CC[C@@]1(C)O[C@@H]21	-79% (active)	2.97% (active)	-74.8% (active)	-58.4% (active)	-94.8% (active)	-40.6% (active)	10.2%	-66.9% (active)	-72.1% (active)	-77.3% (active)	-53.1% (active)	-52.7% (active)	-76.7% (active)	-13.8% (active)	-92.5% (active)	-59.2% (active)	-100% (active)	-84.8% (active)	-88.5% (active)	-65.3% (active)
C=CCn1c(C)nc2cc(Nc3nc(Cl)nc4ccccc34)ccc21	105%	74.8%	122%	89.9%	87.4%	89.9%	84.8%	97.4%	102%	110%	92.3%	98.8%	96.9%	107%	95.5%	82%	91.4%	93.1%	104%	107%
CC(=O)O[C@]1(C(C)=O)CCC2C3C[C@H](C)C4=CC(=O)CC[C@]4(C)C3CC[C@@]21C (stereo not given in full)	117%	96%	82.8%	71%	119%	108%	95.7%	94.1%	107%	89%	92.3%	87.7%	96%	96.4%	104%	68.4%	81.8%	79.3%	95.7%	108%
O=C1/C(=C\c2cccnc2)SC(=S)N1CCc1ccc(O)cc1	16.6%	36%	79.6%	47.1%	25.1%	68.5%	94%	23.2%	38.9%	60.2%	19.2%	105%	-4.79% (active)	82.5%	68.3%	42.2%	90.1%	59.9%	17.4%	71%
Cc1ccc2nc(C)c(-c3nnc(SCc4ccc(C#N)cc4)o3)n2c1	112%	38%	101%	74.2%	89.5%	96.6%	92.9%	88.3%	119%	102%	79.6%	115%	77.7%	90.7%	95.3%	109%	92.9%	74.4%	93.2%	100%
CC(=O)c1ccc(NCC(=O)Nc2ccccn2)cc1	107%	95.6%	97.6%	94.1%	117%	97.1%	109%	106%	106%	106%	109%	109%	92.7%	100%	102%	96.4%	99.9%	97%	101%	115%
COc1cc(Cn2ncc3ccc(NC(=O)c4cc5ccccc5oc4=N)cc32)cc(OC)c1OC	88.5%	16.3%	54%	54.4%	73.3%	85.8%	63.6%	29.5%	98.8%	29.5%	27.2%	15.8%	90.9%	70.9%	62.9%	47.1%	61.6%	55.2%	63.6%	51.3%
COc1cccc(-c2nn(-c3ccccc3)cc2-c2ccnc(NCCCNC(=O)c3cccc(C(F)(F)F)c3)c2)c1	52.3%	18%	9.81% (active)	23.6%	36%	57.4%	27.3%	30.6%	12.1%	28.2%	21%	8.77% (active)	58.6%	45.3%	24.7%	13.3%	-64.4% (active)	23.9%	28%	50.3%
Nc1nc(N)c2c(n1)NC(c1ccccc1)C1CCc3ccccc3C1=N2 (stereo not given)	49.1%	12.1%	15.3%	64.6%	84.7%	62.7%	17%	47.8%	19.7%	53.2%	39%	27.9%	54.7%	67.2%	37.1%	40.8%	-23.3% (active)	49.3%	44.5%	76.4%
N#Cc1nc2c(S(=O)(=O)c3ccc(Cl)cc3)c(N)n(Nc3cccc(Cl)c3)c2nc1C#N	16.2%	25.9%	25.3%	58.8%	46.3%	53.8%	48.9%	38.9%	47.9%	79%	91.2%	69.5%	55.9%	64.6%	40%	-56.8% (active)	42.8%	49.2%	61.3%	26.1%
